The results in this text go back to PubChem BioAssay (EPA / NIEHS).

Where “and” joins values, the source holds several entries; their conditions need not be identical. Equal entries are not always repeated. Records with an inconclusive call do not appear. Calls of active or inactive are those of the source. How the source made its calls: active means hit-call score of the fitted dose curve at least 0.9, where 1 is the maximum; inconclusive means response in the unintended direction; inactive means score below 0.9. *1 amine or outer side, *2 acyl side, *3 side chain or, on linkers, in order; H or OH if unused. Where a SMILES comes first, the peptide text is derived from it. Bridges are numbered along the chain shown (N, C = ends). [ ]: non-standard residue; d: D form. The star is where a group is joined. X3 = NC1=N[C@@H]([C@H](N[*:1])C(=O)[*:2])C[C@H](O)N1; ΔAla(Z-3-ureido) = NC(=O)N/C=C(\N)C(=O)O; β3hOrn = NCCC[C@H](N)CC(=O)*; Dap = NC[C@H](N)C(=O)O

Sequence of Cellular tumor antigen p53 (Homo sapiens) (P04637 whole entry, looked up): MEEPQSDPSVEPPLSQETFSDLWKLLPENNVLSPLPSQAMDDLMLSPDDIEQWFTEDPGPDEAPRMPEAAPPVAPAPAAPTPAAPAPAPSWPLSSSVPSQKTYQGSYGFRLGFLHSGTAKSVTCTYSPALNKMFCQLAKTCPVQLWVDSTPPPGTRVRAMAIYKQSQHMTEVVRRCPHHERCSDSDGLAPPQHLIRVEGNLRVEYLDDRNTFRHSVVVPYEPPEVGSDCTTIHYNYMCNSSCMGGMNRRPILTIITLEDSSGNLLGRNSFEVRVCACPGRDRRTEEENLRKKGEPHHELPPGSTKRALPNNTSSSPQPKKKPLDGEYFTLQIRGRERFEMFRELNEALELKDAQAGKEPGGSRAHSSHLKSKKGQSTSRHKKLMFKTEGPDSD

This experiment has as its target Cellular tumor antigen p53 (Homo sapiens) (UniProt P04637). As to the kind of experiment: TOX21_p53_BLA_p2_ratio: Tox21 HCT-116 p53 Agonism Beta-lactamase Assay, Ratio, Phase 2 (AID 2283592). A digest of the protocol:
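First, HCT116 reporter cells settle for 5 h at 37C. Next, DMSO compound solutions are pinned in (217-fold dilution) and left 16 h. Finally, CCF4-AM substrate is loaded 2 h at room temperature and the 460/530 nm ratio read.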
Take `NC(=O)c1cc[n+](CC2=C(C(=O)O)N3C(=O)[C@@H](NC(=O)[C@@H](c4ccccc4)S(=O)(=O)[O-])[C@H]3SC2)cc1`: the outcome was inactive.

As for `CC(C)[C@@H](N)C(=O)O`, the outcome was inactive. What is called AC50 is the concentration giving half of the maximal activity seen. On to `CCCCCCCCCCCCCCCCCCCCCC(=O)Nc1ccn([C@@H]2O[C@H](CO)[C@@H](O)[C@@H]2O)c(=O)n1`, for which the AC50 is 19 µM (active). Take `O=C(Cl)c1ccccc1[N+](=O)[O-]`: the result was inactive.

For `CCN(CC)CCOCCOC(=O)C(CC)(CC)c1ccccc1`, the outcome was inactive.

For `CCCCCCCCN`, the result was inactive. The same measure, in the same setting: with `CN(C)CCN(Cc1cccs1)c1ccccn1` the entry was “inactive”; with `COc1ccccc1N1CCN(CCCNc2cc(=O)n(C)c(=O)n2C)CC1`, “inactive”.

`C=CS(=O)(=O)O`: the result was inactive. For `CCN(Cc1ccncc1)C(=O)C(CO)c1ccccc1` (centres undefined), the outcome was inactive. Take `c1ccc(CCNc2nc(-c3ccccc3)cs2)cc1`: the outcome was inactive. Turning to `Nc1ccc2cc3ccc(N)cc3nc2c1`, the AC50 was 968 nM (active) and 3.15 µM (active). `O=C[C@H](O)[C@@H](O)[C@H](O)[C@H](O)CO`: the result was inactive. Take `C[C@@H]1O[C@@H](OC[C@H]2O[C@@H](Oc3c(-c4ccc(O)c(O)c4)oc4cc(O)cc(O)c4c3=O)[C@H](O)[C@@H](O)[C@@H]2O)[C@H](O)[C@H](O)[C@H]1O`: the outcome was inactive. Consider `Cc1cnc(C(=O)NCCc2ccc(S(=O)(=O)NC(=O)NC3CCCCC3)cc2)cn1`, for which the outcome was inactive. With `O=C(NCCN1CCOCC1)c1ccc(Cl)cc1`, the outcome was inactive. Regarding `CCn1cc(C(=O)O)c(=O)c2cc(F)c(N3CCNCC3)cc21`, the outcome was inactive.

Turning to `NCCC[C@H](N)CC(=O)N[C@H]1CNC(=O)[C@H]([C@H]2C[C@H](O)NC(N)=N2)NC(=O)/C(=C/NC(N)=O)NC(=O)[C@H](CO)NC(=O)[C@H](CO)NC1=O` (β3hOrn-[Dap]SS[ΔAla(Z-3-ureido)][X3]; lactam 1-C), the result was inactive. On the same count and under the same terms, for `NC(=O)CC[C@@H]1NC(=O)[C@H](Cc2ccccc2)NC(=O)[C@H](Cc2ccc(O)cc2)NC(=O)CCSSC[C@@H](C(=O)N2CCC[C@H]2C(=O)N[C@@H](CCCN=C(N)N)C(=O)NCC(N)=O)NC(=O)[C@H](CC(N)=O)NC1=O` the value was “inactive”; for `OC[C@@H](O)C(O)[C@H](O)CO`, “inactive”. Take `COc1cc([C@@H]2c3cc4c(cc3[C@H](O)[C@H]3COC(=O)[C@H]23)OCO4)cc(OC)c1OC`: the outcome was inactive. Same read-out and setting: for `COc1c(N2C[C@@H]3CCCN[C@@H]3C2)c(F)cc2c(=O)c(C(=O)O)cn(C3CC3)c12` the value was “inactive”. `CO/N=C(/C(=O)N[C@@H]1C(=O)N2C(C(=O)OCOC(=O)C(C)(C)C)=C(C)CS[C@H]12)c1csc(N)n1`: the outcome was inactive. In the case of `Cn1cc(S(C)=O)c(=O)c2ccc(F)cc21` (centres undefined), the result was inactive.
